We go through 36 compounds from PubChem BioAssay AID1224858 (National Center for Advancing Translational Sciences (NCATS), 2016).

Results filed as inconclusive are left out. Activity calls are given as the source filed them. The call rests on the fitted dose curve; in most records, active means well fitted inhibition curve with a large enough effect; inconclusive means small, poorly fitted or top-dose-only effect; inactive means no such curve, though single readings can be large or run the other way.

A short description of this experiment: Confirmation assay for measurement of the activity of small molecule inhibitors on Zika virus induced Caspase-3 activity in human astrocytes. The following applies: ZIKV-induced caspase-3/7 luminescence, 6 h; series mostly up to 46.1 µM. The procedure, abridged: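 Human astrocytes were pretreated 1 h with compound, then infected with ZIKV (2 FFU/cell) for 6 h at 37 C. Caspase-3/7 activity by Caspase-Glo luminescence; percent inhibition versus uninfected and infected wells.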
Regarding `Nc1ncnc2c1ncn2[C@@H]1O[C@@H](CO)[C@H](O)[C@H]1O`, the Potency result is “inactive”. `Nc1ccc2c(c1)CN1C(=O)c3ccccc3C1=N2`: the Potency was 2.13 µM (active). For the compound `CO[C@H]1C(=O)[C@]2(C)[C@@H](OC)C[C@H]3OC[C@@]3(OC(C)=O)[C@H]2[C@H](OC(=O)c2ccccc2)[C@]2(O)C[C@H](OC(=O)[C@H](O)[C@@H](NC(=O)OC(C)(C)C)c3ccccc3)C(C)=C1C2(C)C`, the Potency result is “inactive”.

For the compound `CN(C)c1ccc(/C=C2\C(=O)Nc3ccccc32)cc1`, the Potency was 8.69 µM (active). Consider `Cc1c(C(=O)O)c(O)cc2c1C(=O)c1c(O)c([C@@H]3O[C@H](CO)[C@@H](O)[C@H](O)[C@H]3O)c(O)c(O)c1C2=O`, for which the Potency result was “inactive”.

As to `c1ccc(CCNc2nc(-c3ccccc3)cs2)cc1`, the Potency is 10.9 µM (active). Next, `CN(C)c1cc(NC(=O)CNC(C)(C)C)c(O)c2c1C[C@@H]1C[C@H]3[C@H](N(C)C)C(=O)C(C(N)=O)=C(O)[C@@]3(O)C(=O)C1=C2O`: “inactive”; `CCC(C(=O)O)c1ccc(N2Cc3ccccc3C2=O)cc1` (stereo unspecified): 6.9 µM (active); `O=C(/C=C/c1ccccc1)NCCO`: “inactive”. Consider `O=C(O)c1ccccc1Nc1cccc(C(F)(F)F)c1`, for which the Potency is 6.9 µM (active).

As to `CN1CC(=O)N/C1=N/C(=O)Nc1cccc(Cl)c1`, the Potency is 10.9 µM (active).

Turning to `CC(C)OC(=O)CCCC=CC[C@@H]1[C@H](C=C[C@@H](O)COc2cccc(C(F)(F)F)c2)[C@H](O)C[C@@H]1O`, the Potency result was “inactive”. `O=c1cc(-c2ccccc2)oc2cc(O)c(O)c(O)c12`: the Potency result was “inactive”.

For `NC1CCC(Nc2nc(Nc3ccc(C(=O)N4CCCCC4)cc3)c3ncn(-c4cccc(F)c4)c3n2)CC1` (stereo unspecified), the Potency result was “inactive”.

For the compound `COc1ccc(-c2coc3cc(O)ccc3c2=O)cc1`, the Potency was 15.5 µM (active). In the case of `O=C1c2ccccc2-[n+]2ccc3c([nH]c4ccccc43)c21` it was 7.74 µM (active). Turning to `N#C/C(=C\c1ccc(O)c(O)c1)C(=O)Nc1ccccc1`, the Potency is 21.8 µM (active). On to `Cc1c(N)c(=O)n(-c2ccccc2)n1C`, for which the Potency result was “inactive”.

On to `COc1cccc(-c2ccc(NC(=O)C3=C(C(=O)O)CCC3)c(F)c2)c1`, for which the Potency was 2.45 µM (active). With `COc1ccc(-c2cc(=O)c3c(O)cc(O)cc3o2)cc1O`, the Potency is 13.8 µM (active). With `CS(=O)(=O)c1ccc(-c2cn3ccccc3n2)cc1`, the Potency was 7.74 µM (active). As for `CC(C)Oc1ccc2c(=O)c(-c3ccccc3)coc2c1`, the Potency was 10.9 µM (active). On to `C/C(=N\O)c1ccc(OCC(=O)N2CCCCC2)cc1`, for which the Potency is 9.75 µM (active). Regarding `O=S(=O)(O)CCSSCCS(=O)(=O)O`, the Potency entry is “inactive”. For `CN(C)CCCSc1ccccc1NC(=O)/C=C/c1ccccc1`, the Potency was 13.8 µM (active). With `CC(C)c1ccc2oc3nc(N)c(C(=O)O)cc3c(=O)c2c1`, the Potency is 1.95 µM (active). Take `O=C1NC(=O)C(=Cc2ccc(-c3ccc(F)cc3)o2)S1`: the Potency is 12.3 µM (active). On to `COc1ccc(/C=C/C(=O)Nc2ccccc2C(=O)O)cc1OC`, for which the Potency was 13.8 µM (active).

For the compound `CC1(C)Cc2c(sc(NC(=S)NC(=O)c3ccccc3)c2C(=O)O)CO1`, the Potency result is “inactive”. As for `NC(N)=NN=C(/C=C/c1ccc([N+](=O)[O-])o1)/C=C/c1ccc([N+](=O)[O-])o1`, the Potency result was “inactive”. Next, `CC(C)(C)OC(=O)CN(Cc1ccc(Cl)cc1)Cc1ccc([N+](=O)[O-])s1`: “inactive”.

Regarding `Cc1ccc(C(=O)c2ccc(CC(=O)O)n2C)cc1`, the Potency entry is “inactive”.

Regarding `CCN1/C(=C/C=C/c2sc3ccccc3[n+]2CC)Sc2ccccc21`, the Potency entry was “inactive”. With `CC=CC[C@@H](C)C(=O)[C@H]1C(=O)N[C@@H](C(C)C)C(=O)N(C)CC(=O)N(C)[C@@H](CC(C)C)C(=O)N[C@@H](C(C)C)C(=O)N(C)[C@@H](CC(C)C)C(=O)N[C@@H](C)C(=O)N[C@H](C)C(=O)N(C)[C@@H](CC(C)C)C(=O)N(C)[C@@H](CC(C)C)C(=O)N(C)[C@@H](C(C)C)C(=O)N1C`, the Potency result was “inactive”. `C[C@H](NC(=O)C(=O)Nc1ccccc1C(C)(C)C)C(=O)N[C@@H](CC(=O)O)C(=O)COc1c(F)c(F)cc(F)c1F`: the Potency was 0.245 µM (active). In the case of `Cc1[nH]c(C=C2C(=O)Nc3ccccc32)c(C)c1CCC(=O)O` it was “inactive”.
